Screen size: about 48,000 compounds; about 13,000 (27%) showed an effect of 50% or more. The list shows a part of the results.
Each compound was assayed on Wolbachia pipientis (assay: Anti-Wolbachia Cell-Based Screen). Conditions: 5 µM.
Assay type: functional
Design: scale not given: in the data most compounds retested in dose-response had high values

Compound | Percent Effect
Cc1cccc(CN2CC[C@H]3O[C@H](C(=O)Nc4cnccn4)CC[C@H]32)n1.O=C(O)C(F)(F)F.O=C(O)C(F)(F)F | 108.3%
CN(C)c1ncccc1CNC(=O)N(Cc1ccccc1F)C1CC1 | 8.051%
CCCOCC(=O)N1CCC2(CC1)c1nc[nH]c1CCN2S(C)(=O)=O | -9.401%
CC(C(=O)N1CCc2sccc2C1)N1CCCN(C2CC2)CC1 (centres undefined) | 6.579%
COc1cc2cc(C)c(SCCN3CCCC3)nc2cc1OC.Cl | 167.2%
Cc1c(Cl)cc(C(=O)NCCc2ncnn2C)cc1Cl | -11.54%
COc1ccc(OC)c(CCNc2ncc(S(N)(=O)=O)s2)c1 | -19.79%
CS(=O)(=O)N1CCC2(COCc3cnc(-c4ccccc4)nc32)C1 (centres undefined) | 3.211%
Cn1ccc(CN2CCC3(CC2)CC(Nc2ccccn2)CO3)n1.O=C(O)C(F)(F)F (centres undefined) | -6.155%
Cc1ncc2c(n1)CN(CC(O)COc1ccc(C#N)cc1)CC2 (centres undefined) | -6.644%
CCN1CC2(CC1=O)CN(C(=O)C(C)C)CCN(S(C)(=O)=O)C2 (centres undefined) | 4.611%
Cc1cnn(CC2CCCN2C(=O)c2cnc3n[nH]c(C)c3c2)c1 (centres undefined) | 1.676%
CNS(=O)(=O)c1ccc(CN2CCCN(c3ccccc3)CC2)cc1 | 23.15%
CNc1cc(CNC(=O)c2ccccn2)nc(-c2ccncc2)n1 | -12.05%
CCOCc1nc(N2CCOCC2)sc1C(=O)NCCCc1ccco1 | 102.3%
COc1ccc(N2CCC(N(C)C(C)C(=O)N(C)C)CC2)cc1 (centres undefined) | 7.179%
Cc1ccc(CNC(=O)c2ccc(CNS(C)(=O)=O)o2)cc1F | 2.956%
Cc1nc2cc(O)nn2c(C)c1CCC(=O)NCc1cc(Br)cs1 | 111.2%
COc1ccccc1-c1ccc(C(=O)N2C[C@H]3CC[C@@H]2CN(C)C3)cc1 | 3.488%
CC(OCC1CC1)C(=O)NCc1cccc(CN2CCCC2=O)c1 (centres undefined) | 3.012%
O=C1CC(N(C(=O)CCc2cc(F)ccc2F)C2CC2)C(=O)N1 (centres undefined) | 101%
Cc1cc(=O)n(CC(=O)NCCC(C)C)c(-c2cccc(Cl)c2)n1 | -16.01%
Cc1nc(CN2CCCC(NCC(=O)Nc3cccnc3)C2)no1 (centres undefined) | -1.962%
CN(Cc1cn2c(n1)CN(C(=O)N(C)C)CC2)Cc1ccco1 | 3.747%
COCCN(C)C[C@@H]1CN(C(=O)C(C)(C)c2ccccc2)C[C@@H]1CO | 115.8%

Compound | Percent Effect
CC(C)CN1C[C@H]2N(c3ncccn3)CCC[C@@]2(C(=O)NCC2CC2)C1 | 98.73%
O=C(CS(=O)(=O)CC1CCCCC1)NC1CCCCNC1=O (centres undefined) | -2.84%
CC(=O)NCC(=O)N1CCC2(COCc3c(C)nc(N(C)C)nc32)C1 (centres undefined) | 108.4%
NS(=O)(=O)CCNC(=O)c1cc2cccc(F)c2o1 | -1.054%
Cc1nc(NCCSc2cnn[nH]2)c2cccnc2n1 | 2.11%
Cc1nccn1[C@@H]1CC[C@@H](NC(=O)CCOc2ccccc2)[C@H]1O | 125.1%
CC(C)c1nccn1CC1CCCN1Cc1nc2ccccc2n1C (centres undefined) | -4.978%
COCc1nc(C2CC2)nn1-c1cccc(F)c1 | -12.44%
CC(=O)NCCNc1nc(C2CCCC2)nc2c1cnn2C | -24.98%
CO[C@@H]1CN(c2ccccc2)S(=O)(=O)[C@@]12CCN(Cc1cncs1)C2 | 104.5%
CN(C)C(=O)C1CN(Cc2c[nH]cn2)CCN(C2CCOCC2)C1 (centres undefined) | -9.527%
O=C(NCc1csc(Br)c1)c1ccc(=O)[nH]n1 | 9.228%
O=C(NCc1ccccn1)[C@@]12CCO[C@@H]1CCN(Cc1ccccn1)C2.O=C(O)C(F)(F)F.O=C(O)C(F)(F)F.O=C(O)C(F)(F)F | 100.7%
CC(C)c1n[nH]c(C2CN(C(=O)c3cccc4cn[nH]c34)CCO2)n1 (centres undefined) | 2.376%
C[C@@H]1CN(S(=O)(=O)N2CCCCCC2)C[C@@]1(O)C1CCC1 | 19.36%
O=C(Nc1cnccn1)[C@H]1CC[C@@H]2[C@@H](CCN2Cc2ccccn2)O1.O=C(O)C(F)(F)F | 79.42%
N#Cc1cccc(CN2C[C@H](NC(=O)C3CC3)[C@H]3OCCC[C@H]32)c1.O=C(O)C(F)(F)F | 100.2%
Cc1ccc(C)c(-n2ncc(NC(=O)NC3(C)CCOC3)c2C)c1 (centres undefined) | 6.274%
CC(C)CS(=O)(=O)CCNc1ncccn1 | -11.8%
CCC(C)NC(=O)c1ccc(CNC(=O)COC)cc1 (centres undefined) | 4.124%
Cc1cc(Nc2ccccn2)nc(C2CCCN(CCO)C2)n1.O=CO (centres undefined) | 136%
Cc1n[nH]c(C)c1CCc1nc(C2CC2)n[nH]1 | -13.82%
COCC1CN(C(=O)COc2ccccc2)Cc2ncn(C)c21.O=C(O)C(F)(F)F (centres undefined) | -7.331%
CCn1c(C2CCCN(C(=O)C(C)(C)OC)C2)nn(CCN(C)C)c1=O (centres undefined) | -8.02%
COC(=O)c1sccc1S(=O)(=O)N1CCC(Oc2ncccc2Cl)CC1 | 25.07%

Compound | Percent Effect
COc1cc(OC)cc(N2CCC(NCc3cccs3)C2=O)c1 (centres undefined) | -13.31%
Cn1ncc(N2CCOC(CCNC(=O)CO)C2)cc1=O (centres undefined) | 110.6%
CC(C)n1cc(CN2CCCN(C(=O)CC3CCCO3)CC2)cn1 (centres undefined) | 115.9%
CCOCCCn1c(NC(=O)c2cnn(C)c2)nc2ccccc21 | -0.9199%
c1ccc(C[C@H]2[C@H](N3CCOCC3)CCN2Cc2cccnc2)cc1 | -10.76%
N#Cc1ncn(CC(=O)N2CCCC2c2cccs2)n1 (centres undefined) | -17.52%
Cc1ccnc(NC(=O)c2ccc(Cl)o2)c1 | -0.2777%
CN(Cc1cccnc1N)Cc1cccc2ncccc12 | 108.3%
CCc1n[nH]c(C(=O)N2CCCC3(CN(C)C(=O)O3)C2)c1C (centres undefined) | -7.274%
COc1ccc(CCN2CCCC(n3cncn3)C2)cc1 (centres undefined) | -2.484%
Cc1nc(CN2C[C@@H]3CN(c4ncccn4)C[C@@H]3C2=O)cs1.O=C(O)C(F)(F)F | 2.706%
CCOCC1CN(Cc2cc(C)on2)Cc2cn(C)nc21 (centres undefined) | -1.224%
COc1ccc(CCCC(=O)N2CCCC(n3cncn3)C2)cc1 (centres undefined) | -28.74%
CCCc1cc(CNC(=O)Cc2cc(C)no2)on1 | 0.033%
CN(C)[C@@H]1CN(C(=O)CCc2ccccc2)[C@@H]2CCCO[C@H]12.O=C(O)C(F)(F)F | 98.44%
Nc1cc(C(=O)N2CCC(Oc3cccc(C(F)(F)F)c3)CC2)ccn1 | 0.5907%
CN(C)C1CCN(C(=O)c2cc3c(s2)CCN3C(=O)C2CC2)CC1.O=C(O)C(F)(F)F | -3.085%
Cn1nc(CN2CCC(c3ccncc3)CC2)c2c(Cl)cccc21 | -3.245%
CCOCCNC(=O)Nc1cccc(-c2nccn2C)c1 | -19.42%
COc1cc(CN(C)C(C)c2ccccn2)cc2c1OCO2 (centres undefined) | -21.63%
O=C(c1cncc(Br)c1)N1CCCc2c(F)cc(F)cc21 | -4.9%
Cc1cc(NC(=O)CN2CCn3c(C)nnc3C2)no1 | 3.854%
CC1c2ncc(CNC(=O)C3CC3)n2CCN1Cc1cccnc1.O=C(O)C(F)(F)F.O=C(O)C(F)(F)F (centres undefined) | 100.5%
CCCN1CCc2[nH]nc(C(=O)N3CCNC(=O)C3)c2C1.O=C(O)C(F)(F)F.O=C(O)C(F)(F)F | -12.08%
CN1CCN(C2CCN(Cc3ccc(Cl)s3)CC2)C1=O | -8.107%

Compound | Percent Effect
CCNc1ccnc(NC2CCN(C(=O)c3ccc(C)cc3)CC2)n1 | 10.68%
COC(=O)c1ccc(S(=O)(=O)NCc2cccnc2N(C)C)cc1 | -18.83%
CN(C)C(=O)c1ccc(OC2CCCC2)cc1 | 1.251%
COc1ccccc1OCCNC(=O)NCc1nc(C)no1 | -10.03%
CC(C(=O)Nc1cccc(C(F)(F)F)c1)N(C)CCN1CCOCC1 (centres undefined) | -13.73%
Cc1ccc(CNC(=O)Cc2c(C)nc3c(c2C)c(=O)[nH]n3C)cc1 | 114.9%
Cc1nc(NC(=O)CCOCC(F)(F)F)ccc1Br | 7.301%
Cc1ccc2c(c1)C(NC(=O)N(C)C)CC21CCN(CC2CC2)CC1.O=C(O)C(F)(F)F (centres undefined) | 116.9%
CNc1cc2c(nn1)CCN(C(=O)C1CCCc3ccccc31)C2 (centres undefined) | -4.064%
CN1C[C@]2(CC[C@@H](C(=O)O)CC2)Oc2ccccc2C1=O | 130.9%
CCn1nc(C)c2ccn(CC(=O)NC3CC3)c(=O)c21 | 112.9%
Cc1nn(C)c(C)c1C1CCCN1CCOc1cccc(C#N)c1 (centres undefined) | -3.583%
Cc1cnn(CCCNC(=O)C2CCCCN2Cc2cccnc2)c1 (centres undefined) | 8.943%
O=C(N[C@@H]1CCN(C(=O)C2CCOCC2)C[C@H]1O)c1ccccn1 | 2.955%
O=C(C1CCCc2[nH]ncc21)N1CCCC1 (centres undefined) | -1.484%
COCc1noc(-c2nn(-c3ccc(F)cc3)c3c2CCC3)n1 | -5.396%
CCN(Cc1ccoc1)C(=O)c1ccncc1O | 2.225%
Cc1cc(CNC(=O)C2CCN(CC(N)=O)CC2)cc(C)n1 | 2.597%
CN(C)C(=O)COC1COC2(CCN(c3cccc(F)c3)CC2)C1.O=C(O)C(F)(F)F (centres undefined) | -1.854%
Cc1cccc2c1nc1n2[C@@H](CNC(=O)c2ccncc2)COC1 | -9.503%
COc1cc(C)sc1C(=O)NCCC(=O)N(C)c1ccccc1 | -9.675%
CC(C)Oc1ncnc2c1CCN(Cc1ccc(F)cc1)CC2.O=C(O)C(F)(F)F | 2.897%
CC(=O)c1ccc(C(=O)Nc2ccnc(N(C)C)n2)cc1 | -0.9205%
Cc1cccc(NC2CCN(C(=O)Nc3cc(C)on3)CC2)n1 | -9.175%
